# mHTT CaM bind: disrupts binding of mutant huntingtin to calmodulin; P42858; AlphaScreen His-mHTT/GST-CaM binding, luminescence; inhibition, % at 15 µM; actives 3.6% (n = 190,000); AID 1671202;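 note: 0% = both proteins with DMSO and 100% = one protein alone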
# Pf apPOL block: Pf-apPOL DNA polymerase inhibition; Recombinant Pf-apPOL, molecular beacon fluorescence, 1.5 h; inhibition, % at 10 µM; actives 0.25% (n = 210,000)
# Active calls of the source: *; . = not tested or not shown. Sampled rows, rich in hits. Any-hit rate of the full collection: about 3.6%. Cut-off read from the data, not from the text of the source: active = inhibition above about 50%; inactive = the rest.
SMILES,mHTT CaM bind,Pf apPOL block
Cn1cc2c3c(cccc31)CN(C(=O)c1ccc(Cl)cc1)CC2,54*,-4
CCc1ccccc1NC(=O)c1ccc2[nH]c3c(c2c1)CN(C(C)=O)CC3,22,-1
Cc1nc2c(c(Nc3ccc(S(=O)(=O)NCc4ccccc4)cc3)n1)CCC2,7,1
O=C(NCCc1cccs1)c1cccc(N2CCNC(c3ccccc3)C2)n1 (stereo not drawn),87*,34
Fc1ccc2c(c1)C1OCCC1C(c1ccccc1)N2 (stereo not drawn),1,.
COc1ccccc1NC(=S)N1CCc2cc(OC)c(OC)cc2C1COc1ccc2c(C)cc(=O)oc2c1 (stereo not drawn),9,-2
O=C1CSC(c2cccc([N+](=O)[O-])c2)N1c1ccc(Oc2ccccc2)cc1 (stereo not drawn),78*,0
COc1ccc(CCNC(=O)CCCCCn2nnc3ccccc3c2=O)cc1OC,18,0
N#Cc1ccc(/C=C2/SC(=Nc3ccccc3Cl)NC2=O)cc1,35,2
COc1ccccc1CC(=O)N1CCN(C2=CC3=NCC(C)N3C=N2)CC1 (stereo not drawn),15,-4
O=C1C(=Cc2ccc3c(c2)OCO3)Oc2c1ccc1c2CN(Cc2ccccn2)CO1,100*,-38
CCOc1cc(CN2CCN(Cc3ccccc3[N+](=O)[O-])CC2)ccc1OC,9,6
N#C/C(=C\C=C\c1ccco1)c1nc2ccccc2s1,76*,-10
O=C(Nc1ccc2oc(-c3ccccc3Cl)nc2c1)c1cncc(Br)c1,-8,-22
CC(C)C(=O)NC(c1ccc2c(c1)OCO2)c1cc(Cl)c2cccnc2c1O (stereo not drawn),62*,-8
CCN1CCn2cc(C(=O)N3CCN(c4cc(C)ccc4C)CC3)nc2C1,16,-2
Cc1cc(NC(c2cccc([N+](=O)[O-])c2)c2ccc3cccnc3c2O)no1 (stereo not drawn),100*,1
Cc1onc(-c2ccccc2)c1C1=N/C(=C\c2cccc([N+](=O)[O-])c2)C(=O)O1,1,-1
COc1ccccc1C1CC(c2cccc(F)c2)=NN1C(=O)CN1CCOCC1 (stereo not drawn),66*,-3
O=c1c2scc(-c3ccc(F)cc3)c2ncn1Cc1ccc(Br)cc1,-2,-4
COC(=O)c1cnc2nc(C)ccc2c1Nc1ccc(Br)cc1C,94*,-15
CSc1ccccc1NC(=O)c1ccc(-n2ccnc2)nn1,31,-4
O=C(NCCn1nc(-n2cccn2)ccc1=O)c1ccc(S(=O)(=O)N2CCCC2)cc1,-8,-2
CCCCCCN1C[C@H](n2cc(C3CC3)nn2)[C@@H](O)C[C@@H]1c1ccc(Cl)cc1,100*,-1
O=C(c1ccsc1)N1CCN(c2[nH]ncc2-c2ccccc2)CC1,63*,-2
SMILES,mHTT CaM bind,Pf apPOL block
COc1cccc(C(=O)NC(c2ccco2)c2cc(Cl)c3cccnc3c2O)c1 (stereo not drawn),80*,1
CCCC1CCC2(CCCN2CCOC(=S)Nc2ccccc2Cl)CC1 (stereo not drawn),-8,-9
CCC(=O)N1CCc2sc(C(=O)N3CCN(CC)CC3)cc2C1,-2,6
O=C(CCc1csc(NC(=O)c2ccc(F)cc2)n1)NCCn1ncccc1=O,-3,-1
O=C(Nc1ccc(-c2ccc(N3CCCC3)nn2)cc1)c1ccc(F)cc1F,-2,-2
COc1cccc(C2=N/C(=C\c3ccccc3Cl)C(=O)O2)c1,7,2
O=C(CSc1nc2ccccc2s1)Nc1ccc2cn[nH]c2c1,15,-1
O=C(c1cc(F)c(F)cc1Cl)N1CCN(c2ccc([N+](=O)[O-])c3cccnc23)CC1,50*,-3
N#CC1=C(N)SC(c2cccs2)C(C#N)=C1N (stereo not drawn),9,.
Cc1c(CCOC(=O)CC23CC4CC(CC(C4)C2)C3)sc[n+]1CC(=O)c1ccccc1,94*,-4
Cc1ccc(C(C)C)c(OCCCn2c(CO)nc3ccccc32)c1,65*,-6
Cc1ccc(S(=O)(=O)NNC(=S)Nc2ccc3c(c2)OCCO3)cc1,.,-5
CN1/C(=C\Sc2ccccc2[N+](=O)[O-])C(C)(C)c2ccccc21,76*,1
COc1cccc(N(CC(=O)Nc2ccc(F)cc2F)S(=O)(=O)c2ccccc2)c1,0,1
CSc1cccc(NC(=O)N2CCC3(CC2)Nc2ccccc2-n2cccc23)c1,84*,-5
O=C(c1ccsc1)N1CCC(n2c(-c3ccsc3)nc3cccnc32)C1 (stereo not drawn),6,1
CC(C)Cn1cc(C(=O)NC2CCCCC2)c2c3ccccc3n(C)c2c1=O,-3,-4
O=C1OC(c2ccc([N+](=O)[O-])cc2)=N/C1=C\c1cccc(Cl)c1,0,-4
O=C1CCC(C(=O)N(CC2CCCO2)C2(C(=O)NC3CCCC3)CCCCC2)N1 (stereo not drawn),-1,-11
CSc1nc2c(c(=O)[nH]1)C1(CCCCC1)Cc1ccccc1-2,-5,1
CN1CCC2(CC1)N=C(c1cc(Cl)ccc1O)CC(c1ccccc1O)N2 (stereo not drawn),45,-3
COc1ccc(-c2noc(C3(NC(=O)c4ccc(OC)c(F)c4)CCCCC3)n2)cc1,6,-3
CCCCC(=O)NC(c1ccccc1)c1cc(Cl)c2cccnc2c1O (stereo not drawn),22,11
Oc1c(Cl)cc(Cl)cc1C=Nc1c(-c2ccco2)nc2ccccn12,64*,-2
Cc1noc(-c2nn(C)c3c2CN(C(=O)Nc2ccc(C(F)(F)F)cc2)CC3)n1,-20,-1
SMILES,mHTT CaM bind,Pf apPOL block
COc1ccc(CNC(=O)C2CCCN(C(=O)c3cccc(Cl)c3)C2)cc1 (stereo not drawn),28,1
Cc1cccc(C)c1NS(=O)(=O)c1ccc(NC(=O)c2cccc([N+](=O)[O-])c2C)cc1,8,1
C=CCn1c(=N)n(CC(=O)c2ccc(-c3ccccc3)cc2)c2ccccc21,52*,-2
CCn1c(=O)c(-c2ccc(C(=O)NC(C)(C)C)cc2)nc2ccccc21,0,-1
O=C(c1cc2cc(Br)ccc2oc1=O)N1CCSC1c1ccccc1 (stereo not drawn),3,-4
CCOc1ccc(C2C(=O)N(C3CCCCC3)CC(=O)N2Cc2ccccc2Cl)cc1OC (stereo not drawn),58*,-7
CCc1ccc(OCc2nnc(NC(=O)Nc3ccc(F)cc3)s2)cc1,1,4
CCc1ccc(/C=c2\sc3nc(-c4ccccc4)nn3c2=O)cc1,14,6
Cn1ccc2c(N3CCCCC3)cc3c(c21)C1CCC3C1 (stereo not drawn),78*,-5
Clc1ccc2c(c1)C1C=CCC1C(c1cccc3ccccc13)N2 (stereo not drawn),65*,.
COc1ccc(C(=O)CC2(O)C(=O)N(Cc3ccc(Cl)cc3)c3ccccc32)cc1[N+](=O)[O-] (stereo not drawn),100*,-8
CCOc1ccc(C(c2c(C)[nH][nH]c2=O)c2c(C)[nH][nH]c2=O)cc1,12,3
COc1ccc(C(=O)N2CCN(c3cc(Cl)ccc3C)C(=O)C2C)cc1 (stereo not drawn),12,-5
Cc1ccc2[nH]c3c(c2c1)CCCC3=O,2,-6
COc1ccc(C(=O)N2CCCC(COc3cccc(C(=O)N4CCCC4)c3)C2)cc1 (stereo not drawn),9,-3
